# Results reported in the supplement of paper PMC6411743.
# ± gives the standard deviation of the averaged measurements. About 6,500 targets were measured; listed, in parts, are those with the largest changes and a random draw of the rest.
# Columns and labels:
# Assay in all cases: NP40-soluble protein abundance relative to vehicle (solubility fold change) (ratio); higher = more soluble protein in presence of ATP
# [1] = biological target: T1, LAGE3 (UniProt Q14657)
# T1 sequence (whole entry): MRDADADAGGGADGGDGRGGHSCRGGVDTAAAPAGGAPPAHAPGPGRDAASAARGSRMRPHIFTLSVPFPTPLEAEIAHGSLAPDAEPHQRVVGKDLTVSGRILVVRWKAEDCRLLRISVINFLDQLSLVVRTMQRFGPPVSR
# Procedure, shortened: (§1)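 In three independent experiments, Jurkat crude lysate made by Dounce homogenisation was treated for 10 min at room temperature and then 3 min at 37 °C with eight concentrations ranging from 0.1 to 10 mM. It was then solubilised with 0.8% NP40 plus benzonase for 60 min at 4 °C and ultracentrifuged. The supernatant was TMT-labelled for LC-MS/MS, and each value is the fold change against the detergent-processed vehicle for the same replicate, using vsn-normalised intensities.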
# [2] = biological target: T2, NHLRC2 (UniProt Q8NBF2)
# T2 sequence (whole entry): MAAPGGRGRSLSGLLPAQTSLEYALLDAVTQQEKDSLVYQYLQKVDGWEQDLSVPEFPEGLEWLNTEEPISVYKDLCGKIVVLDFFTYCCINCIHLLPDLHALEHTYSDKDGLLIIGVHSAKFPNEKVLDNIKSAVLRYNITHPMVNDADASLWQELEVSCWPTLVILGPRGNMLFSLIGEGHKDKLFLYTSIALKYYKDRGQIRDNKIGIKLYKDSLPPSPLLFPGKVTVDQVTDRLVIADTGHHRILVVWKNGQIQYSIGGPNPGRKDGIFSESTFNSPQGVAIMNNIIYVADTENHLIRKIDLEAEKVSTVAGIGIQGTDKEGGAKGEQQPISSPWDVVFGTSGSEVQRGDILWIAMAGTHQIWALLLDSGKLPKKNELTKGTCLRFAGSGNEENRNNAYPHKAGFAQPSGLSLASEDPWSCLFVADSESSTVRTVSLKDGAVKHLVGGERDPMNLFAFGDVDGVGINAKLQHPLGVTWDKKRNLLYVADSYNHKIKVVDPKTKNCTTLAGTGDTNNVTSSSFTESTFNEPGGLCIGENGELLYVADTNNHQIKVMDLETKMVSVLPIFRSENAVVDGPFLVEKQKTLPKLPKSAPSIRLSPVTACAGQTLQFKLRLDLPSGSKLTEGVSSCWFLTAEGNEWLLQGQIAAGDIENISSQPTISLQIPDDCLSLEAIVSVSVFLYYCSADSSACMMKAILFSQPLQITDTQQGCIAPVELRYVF
# Procedure, shortened: as §1
# [3] = biological target: T3, PSMD6 (UniProt Q15008)
# T3 sequence (whole entry): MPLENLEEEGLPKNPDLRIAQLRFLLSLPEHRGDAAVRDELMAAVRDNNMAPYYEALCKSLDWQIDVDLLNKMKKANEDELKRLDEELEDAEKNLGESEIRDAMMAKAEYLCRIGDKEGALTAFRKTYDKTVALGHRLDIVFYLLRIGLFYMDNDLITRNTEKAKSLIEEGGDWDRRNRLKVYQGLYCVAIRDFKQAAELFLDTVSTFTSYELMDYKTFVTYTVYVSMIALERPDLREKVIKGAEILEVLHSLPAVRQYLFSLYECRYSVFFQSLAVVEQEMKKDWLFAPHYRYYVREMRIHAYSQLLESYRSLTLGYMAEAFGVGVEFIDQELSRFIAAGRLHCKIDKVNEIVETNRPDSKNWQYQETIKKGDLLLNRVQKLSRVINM
# Procedure, shortened: as §1
# [4] = biological target: T4, UniProt Q12805|Q12805-2|Q12805-3|Q12805-4
# T4 sequence (whole entry): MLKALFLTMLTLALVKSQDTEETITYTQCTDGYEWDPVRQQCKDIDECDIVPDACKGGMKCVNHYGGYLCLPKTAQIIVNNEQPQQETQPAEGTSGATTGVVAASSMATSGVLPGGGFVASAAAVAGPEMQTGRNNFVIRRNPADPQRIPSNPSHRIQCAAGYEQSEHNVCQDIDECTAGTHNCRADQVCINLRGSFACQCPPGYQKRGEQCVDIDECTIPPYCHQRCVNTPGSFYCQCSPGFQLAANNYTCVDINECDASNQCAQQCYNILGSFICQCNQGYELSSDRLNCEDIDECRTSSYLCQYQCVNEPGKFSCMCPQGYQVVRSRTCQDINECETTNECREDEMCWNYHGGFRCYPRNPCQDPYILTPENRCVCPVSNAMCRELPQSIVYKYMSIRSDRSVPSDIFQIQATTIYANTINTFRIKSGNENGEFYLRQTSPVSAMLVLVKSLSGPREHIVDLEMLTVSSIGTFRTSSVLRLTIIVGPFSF
# Procedure, shortened: as §1
# [5] = biological target: T5, UniProt Q53H96|Q53H96-2
# T5 sequence (whole entry): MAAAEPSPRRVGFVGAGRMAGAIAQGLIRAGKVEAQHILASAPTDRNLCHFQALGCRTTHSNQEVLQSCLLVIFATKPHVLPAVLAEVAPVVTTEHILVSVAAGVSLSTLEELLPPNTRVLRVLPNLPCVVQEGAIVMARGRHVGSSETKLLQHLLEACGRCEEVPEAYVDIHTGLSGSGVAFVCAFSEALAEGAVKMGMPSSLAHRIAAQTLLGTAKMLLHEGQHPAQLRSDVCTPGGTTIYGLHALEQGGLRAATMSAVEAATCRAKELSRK
# Procedure, shortened: as §1
# [6] = biological target: T6, UniProt Q8N6R0
# T6 sequence (whole entry): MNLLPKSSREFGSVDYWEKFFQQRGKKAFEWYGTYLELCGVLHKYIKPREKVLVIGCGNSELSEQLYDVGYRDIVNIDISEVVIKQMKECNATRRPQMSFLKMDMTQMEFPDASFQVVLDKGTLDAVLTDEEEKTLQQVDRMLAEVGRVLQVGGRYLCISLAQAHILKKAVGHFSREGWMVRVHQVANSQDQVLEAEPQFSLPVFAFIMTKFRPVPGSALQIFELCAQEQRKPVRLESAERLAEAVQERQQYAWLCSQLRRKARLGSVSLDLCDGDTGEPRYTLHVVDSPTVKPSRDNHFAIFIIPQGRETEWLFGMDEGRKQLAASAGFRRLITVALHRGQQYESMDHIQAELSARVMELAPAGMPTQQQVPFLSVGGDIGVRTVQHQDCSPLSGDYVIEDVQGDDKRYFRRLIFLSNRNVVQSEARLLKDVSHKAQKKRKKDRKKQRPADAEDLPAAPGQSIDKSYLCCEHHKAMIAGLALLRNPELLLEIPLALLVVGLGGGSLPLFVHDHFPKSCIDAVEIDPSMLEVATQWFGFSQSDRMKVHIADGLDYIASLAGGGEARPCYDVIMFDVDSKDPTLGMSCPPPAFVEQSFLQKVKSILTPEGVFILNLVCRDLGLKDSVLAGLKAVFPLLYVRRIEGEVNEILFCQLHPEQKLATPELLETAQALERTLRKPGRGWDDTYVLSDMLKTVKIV
# Procedure, shortened: as §1
smiles,measurement,setting,value
Nc1ncnc2c1ncn2[C@@H]1O[C@H](COP(=O)(O)OP(=O)(O)OP(=O)(O)O)[C@@H](O)[C@H]1O [adenosine triphosphate],NP40-soluble protein abundance,[1]; concentration: 1mM,0.907 ± 0.071
same,NP40-soluble protein abundance,[1]; concentration: 2mM,0.909 ± 0.073
same,NP40-soluble protein abundance,[1]; concentration: 4mM,0.901 ± 0.029
same,NP40-soluble protein abundance,[1]; concentration: 6mM,0.881 ± 0.072
same,NP40-soluble protein abundance,[1]; concentration: 8mM,0.903 ± 0.034
same,NP40-soluble protein abundance,[1]; concentration: 10mM,0.882 ± 0.011
same,NP40-soluble protein abundance,[2]; concentration: 1mM,1.01 ± 0.078
same,NP40-soluble protein abundance,[2]; concentration: 2mM,0.994 ± 0.096
same,NP40-soluble protein abundance,[2]; concentration: 4mM,0.979 ± 0.091
same,NP40-soluble protein abundance,[2]; concentration: 6mM,0.976 ± 0.12
same,NP40-soluble protein abundance,[2]; concentration: 8mM,0.985 ± 0.1
same,NP40-soluble protein abundance,[2]; concentration: 10mM,0.983 ± 0.09
same,NP40-soluble protein abundance,[3]; concentration: 1mM,0.959 ± 0.015
same,NP40-soluble protein abundance,[3]; concentration: 2mM,0.9 ± 0.021
same,NP40-soluble protein abundance,[3]; concentration: 4mM,0.893 ± 0.022
same,NP40-soluble protein abundance,[3]; concentration: 6mM,0.889 ± 0.048
same,NP40-soluble protein abundance,[3]; concentration: 8mM,0.921 ± 0.032
same,NP40-soluble protein abundance,[3]; concentration: 10mM,0.886 ± 0.025
same,NP40-soluble protein abundance,[4]; concentration: 1mM,1.03 ± 0.091
same,NP40-soluble protein abundance,[4]; concentration: 2mM,1.04 ± 0.052
same,NP40-soluble protein abundance,[4]; concentration: 4mM,1.06 ± 0.075
same,NP40-soluble protein abundance,[4]; concentration: 6mM,1 ± 0.088
same,NP40-soluble protein abundance,[4]; concentration: 8mM,1.05 ± 0.023
same,NP40-soluble protein abundance,[4]; concentration: 10mM,1.04 ± 0.025
same,NP40-soluble protein abundance,[5]; concentration: 1mM,1.04 ± 0.076
same,NP40-soluble protein abundance,[5]; concentration: 2mM,1.06 ± 0.1
same,NP40-soluble protein abundance,[5]; concentration: 4mM,1.09 ± 0.08
same,NP40-soluble protein abundance,[5]; concentration: 6mM,1.01 ± 0.14
same,NP40-soluble protein abundance,[5]; concentration: 8mM,1.03 ± 0.11
same,NP40-soluble protein abundance,[5]; concentration: 10mM,1.03 ± 0.1
same,NP40-soluble protein abundance,[6]; concentration: 1mM,1.04 ± 0.096
same,NP40-soluble protein abundance,[6]; concentration: 2mM,1 ± 0.081
same,NP40-soluble protein abundance,[6]; concentration: 4mM,1.05 ± 0.072
same,NP40-soluble protein abundance,[6]; concentration: 6mM,0.979 ± 0.085
same,NP40-soluble protein abundance,[6]; concentration: 8mM,1.05 ± 0.075
same,NP40-soluble protein abundance,[6]; concentration: 10mM,1.01 ± 0.053
